The values below come from PubChem BioAssay (EPA / NIEHS).

For experiment [1], the target named is Bile acid receptor (Homo sapiens) (UniProt Q96RI1). As to the kind of experiment: ATG_IR1_CIS: Attagene CIS-FACTORIAL HepG2 Assay for human Nuclear Receptor Subfamily 1 Group H Member 4 (NR1H4), IR1 submotif (AID 2282946; active = hit-call score of the fitted dose curve at least 0.9, where 1 is the maximum; inactive = score below 0.9). To be noted: IR1 reporter transcription, actives raise or lower the signal. A digest of the protocol:
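Fluorescence of capillary-separated, HpaI-digested RT-PCR reporter products gave IR1-element mRNA induction in HepG2 cells 24 h after dosing. Endogenous transcription factors drove the cis-regulated reporters; activity was fitted bidirectionally against DMSO.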

A short description of experiment [2]: ATG_GAL4_TRANS: Attagene TRANS-FACTORIAL HepG2 Assay for GAL4 (Internal Marker) (AID 2282976). To be noted: HepG2 Attagene TRANS GAL4 internal marker reporter. A digest of the protocol:
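Liver HepG2 line bearing multiplexed GAL4-UAS reporter constructs; 24 h chemical treatment. Transcripts were quantified as fluorescent fragments on capillary electrophoresis after RT-PCR and HpaI cut, with activity fitted upward from DMSO.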

For experiment [3], the target named is Oxysterols receptor LXR-beta (Homo sapiens) (UniProt P55055). The experiment in a line: ATG_LXRb_TRANS: Attagene TRANS-FACTORIAL HepG2 Assay for human Liver X Receptor beta (LXRb) (AID 2282981). To be noted: HepG2 Attagene TRANS GAL4-LXRb reporter, mRNA. A digest of the protocol: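 Multiplexed reporter assay, HepG2, 24 h dosing. Fluorescence of labelled RT-PCR products after capillary electrophoresis gives transcript level; positive fitting direction relative to DMSO.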

Experiment [4] deals with Nuclear receptor subfamily 4 group A member 2 (Homo sapiens) (UniProt P43354). The experiment in a line: ATG_NURR1_TRANS: Attagene TRANS-FACTORIAL HepG2 Assay for human Nuclear Receptor Related Protein 1 (NURR1) (AID 2282985). To be noted: HepG2 Attagene TRANS reporter, mRNA readout. In outline:
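Endpoint: reporter mRNA increase relative to DMSO. HepG2 cells transfected with reporter units, treated 24 h; RNA processed by RT-PCR, labelling, HpaI digestion and capillary electrophoresis.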

Experiment [5] addresses human Vitamin D Receptor (VDR), VDR (gene 7421) (UniProt P11473). The experiment in a line: ATG_VDR_TRANS: Attagene TRANS-FACTORIAL HepG2 Assay for human Vitamin D Receptor (VDR) (AID 2283022). In outline: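 Multiplexed TRANS reporter in HepG2; 24 h treatment; reporter mRNA by RT-PCR plus capillary electrophoresis; upregulation scored relative to DMSO.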
A short description of experiment [6]: ATG_XTT_Cytotoxicity: Cytotoxicity Assessment in the Attagene TRANS-FACTORIAL HepG2 Assay (AID 2283584). In outline: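 24 h chemical exposure of reporter-transfected HepG2; XTT signal loss vs DMSO indicates cytotoxicity.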
Experiment [7] is described as follows: TOX21_p53_BLA_p2_viability: Viability Assessment in the Tox21 HCT-116 p53 Agonism Beta-lactamase Assay, Phase 2 (AID 2283591).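 Note: compound exposure lasted 16 h at 37 °C; actives lower the ATP signal meaning cytotoxicity.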 A digest of the protocol:
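HCT116 p53-bla cells, 4000/well, dosed after 5 h plating (217-fold dilution of DMSO stocks) and incubated 16 h at 37C. Viability taken as cellular ATP by CellTiter-Glo luminescence after 30 min RT; signal loss marks cytotoxicity.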

The nature of experiment [8]: TOX21_p53_BLA_p3_viability: Viability Assessment in the Tox21 HCT-116 p53 Agonism Beta-lactamase Assay, Phase 3 (AID 2283593).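 Note: cells exposed to compound for 16 h before reading.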 A digest of the protocol:
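HCT116 cells, 4000/well, dosed 5 h after plating by pin transfer (217-fold dilution from DMSO stock) and incubated 16 h at 37C, 5% CO2. Viability read as ATP luminescence with CellTiter-Glo after 30 min at room temperature.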

The target of experiment [9] is Cellular tumor antigen p53 (Homo sapiens) (UniProt P04637). As to the kind of experiment: TOX21_p53_BLA_p3_ratio: Tox21 HCT-116 p53 Agonism Beta-lactamase Assay, Ratio, Phase 3 (AID 2283596). A digest of the protocol: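 Cells were seeded at 4000/well, rested 5 h at 37C, then dosed with DMSO compound solutions (217-fold dilution) for 16 h. CCF4-AM substrate was loaded for 2 h at room temperature, and the 460/530 nm emission ratio was fitted for gain of signal versus DMSO.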

Experiment [10] in a line: TOX21_p53_BLA_p4_viability: Viability Assessment in the Tox21 HCT-116 p53 Agonism Beta-lactamase Assay, Phase 4 (AID 2283597).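 Note: hits lower the luminescence signal meaning cytotoxicity.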 In outline:
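In this multiplexed secondary endpoint, HCT116 cells (4000 per well, compound at 5 h, 16 h treatment) received CellTiter-Glo after the beta-lactamase read. Luminescence after 30 min RT reflects ATP, and falling signal marks cytotoxicity.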

The target in experiment [11] is Retinoic acid receptor alpha (Homo sapiens) (UniProt P10276). As to the kind of experiment: ATG_DR5_RAR_CIS: Attagene CIS-FACTORIAL HepG2 Assay for human Retinoic Acid Receptor Alpha (RARE), DR5 submotif (AID 2282934; active = hit-call score of the fitted dose curve at least 0.9, where 1 is the maximum; inactive = score below 0.9). To be noted: HepG2 Attagene cis-factorial RARE DR5 reporter, mRNA; actives raise or lower the signal. In outline: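 HepG2 cells transiently transfected with multiplexed reporter units; DR5 cis-element drives reporter through endogenous transcription factors. After 24 h dosing, reporter mRNA quantified by RT-PCR, fluorescent labeling, HpaI digestion and capillary electrophoresis; bidirectional fitting versus DMSO.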

The target in experiment [12] is Nuclear receptor subfamily 1 group I member 3 (Homo sapiens) (UniProt Q14994). As to the kind of experiment: ATG_CAR_TRANS: Attagene TRANS-FACTORIAL HepG2 Assay for human Constitutive Androstane Receptor (CAR) (AID 2282969).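 Note: activators raise reporter mRNA above DMSO so AC50 marks induction.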 To be noted: HepG2 Attagene TRANS-FACTORIAL CAR reporter. A digest of the protocol: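 Transiently transfected HepG2, multiplex TRANS reporters (CAR-Gal4 chimera driving GAL4-UAS reporter). 24 h dosing. Readout: reporter transcript by RT-PCR + capillary electrophoresis, fluorescence intensity; positive direction vs DMSO.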

In experiment [13] the target is Hepatocyte nuclear factor 4-alpha (Homo sapiens) (UniProt P41235). The experiment in a line: ATG_HNF4a_TRANS: Attagene TRANS-FACTORIAL HepG2 Assay for human Hepatocyte Nuclear Factor 4 alpha (HNF4a) (AID 2282982). To be noted: HepG2 HNF4a transactivation reporter, mRNA readout. A digest of the protocol:
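Endpoint reflects transcriptional activation of a GAL4-UAS reporter by an HNF4a-GAL4 chimera in transfected HepG2 cells, 24 h post-dosing. Fluorescence from RT-PCR products separated by capillary electrophoresis; DMSO baseline.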

The target in experiment [14] is human Peroxisome Proliferator-activated Receptor alpha (PPARa), PPARA (gene 5465) (UniProt Q07869). The experiment in a line: ATG_PPARa_TRANS: Attagene TRANS-FACTORIAL HepG2 Assay for human Peroxisome Proliferator-activated Receptor alpha (PPARa) (AID 2283001). A digest of the protocol:
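HepG2, transient MRTU transfection, 24 h treatment. RT-PCR → FAM labelling → capillary electrophoresis. Fit vs DMSO, positive direction.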

The target of experiment [15] is Nuclear receptor subfamily 1 group I member 2 (Homo sapiens) (UniProt O75469). The experiment in a line: ATG_PXR_TRANS: Attagene TRANS-FACTORIAL HepG2 Assay for human Pregnane X Receptor (PXR) (AID 2283008). In outline: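 HepG2 transfected (FuGene 6) with GAL4-UAS reporter units + PXR-Gal4 chimera; dosed 24 h. Total RNA → oligo(dT) RT → PCR → 6-FAM primer extension → HpaI cut → CE. Gain-of-signal vs DMSO.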

Experiment [16] concerns the target human RAR-related Orphan Receptor gamma (RORg), RORC (gene 6097) (UniProt P51449). The experiment in a line: ATG_RORg_TRANS: Attagene TRANS-FACTORIAL HepG2 Assay for human RAR-related Orphan Receptor gamma (RORg) (AID 2283011).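 For AC50: potency for induction of reporter transcripts above DMSO so activators.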 A digest of the protocol: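 Chimeric RORg-Gal4 transactivation in transfected HepG2; 24 h exposure; RT-PCR/capillary electrophoresis readout of reporter mRNA, DMSO baseline.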

Experiment [17] addresses human Peroxisome Proliferator-activated Receptor delta (PPARd), PPARD (gene 5467) (UniProt Q03181). As to the kind of experiment: ATG_PPARd_TRANS: Attagene TRANS-FACTORIAL HepG2 Assay for human Peroxisome Proliferator-activated Receptor delta (PPARd) (AID 2283002). A digest of the protocol: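 HepG2 cells transiently transfected with GAL4-UAS multiplexed reporter units driven by exogenous chimeric NR-GAL4 proteins; 24 h compound exposure. Reporter mRNA measured by RT-PCR, 6-FAM primer extension, HpaI digestion and capillary electrophoresis; gain of signal fitted relative to DMSO.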

Experiment [18] has as its target human RAR-related Orphan Receptor beta (RORb), RORB (gene 6096) (UniProt Q92753). The experiment in a line: ATG_RORb_TRANS: Attagene TRANS-FACTORIAL HepG2 Assay for human RAR-related Orphan Receptor beta (RORb) (AID 2283010). A digest of the protocol:
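Transfect HepG2 with multiple GAL4-UAS reporter transcription units; dose chemicals for 24 h; isolate RNA, reverse-transcribe and PCR-amplify reporter sequences; label, digest and resolve fragments by capillary electrophoresis; fit increases relative to DMSO.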

The nature of experiment [19]: CCTE_Harrill_HTTr_Viability_MCF7: CCTE's 6-hour Cell Viability Assessment for the High-Throughput Transcriptomics (HTTr) Platform, in MCF-7 cells cultured in DMEM + 10% fetal bovine serum, Harrill Lab (AID 2284010; active = hit-call score of the fitted dose curve at least 0.9, where 1 is the maximum; inactive = score below 0.9). A digest of the protocol: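 Read-out is propidium iodide gain of signal by high-content imaging, reflecting membrane integrity loss. Measurements are taken 6 h after dosing, eight concentrations per chemical, with DMSO serving as baseline for bidirectional curve fitting.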

The target in experiment [20] is Oxysterols receptor LXR-alpha (Homo sapiens) (UniProt Q13133). As to the kind of experiment: ATG_LXRa_TRANS: Attagene TRANS-FACTORIAL HepG2 Assay for human Liver X Receptor alpha (LXRa) (AID 2282980). To be noted: HepG2 Attagene TRANS reporter, LXRa transactivation. A digest of the protocol: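 In this multiplexed TRANS system, compounds act on HepG2 cells carrying GAL4-UAS reporter units and a receptor-GAL4 fusion for 24 h. Induced reporter RNA is amplified, fluorescently labelled and sized by capillary electrophoresis, with DMSO as baseline.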

Results filed as inconclusive are left out. The source holds several records for some structures; these can differ, active in one and inactive in another. Active and inactive are the calls of the source. Rule for the calls, unless noted: active = hit-call score of the fitted dose curve at least 0.9, where 1 is the maximum; inconclusive = response in the unintended direction; inactive = score below 0.9.

Nuclear receptor subfamily 1 group I member 2 (Homo sapiens), sequence (O75469 whole entry, looked up, the tested form may be a part): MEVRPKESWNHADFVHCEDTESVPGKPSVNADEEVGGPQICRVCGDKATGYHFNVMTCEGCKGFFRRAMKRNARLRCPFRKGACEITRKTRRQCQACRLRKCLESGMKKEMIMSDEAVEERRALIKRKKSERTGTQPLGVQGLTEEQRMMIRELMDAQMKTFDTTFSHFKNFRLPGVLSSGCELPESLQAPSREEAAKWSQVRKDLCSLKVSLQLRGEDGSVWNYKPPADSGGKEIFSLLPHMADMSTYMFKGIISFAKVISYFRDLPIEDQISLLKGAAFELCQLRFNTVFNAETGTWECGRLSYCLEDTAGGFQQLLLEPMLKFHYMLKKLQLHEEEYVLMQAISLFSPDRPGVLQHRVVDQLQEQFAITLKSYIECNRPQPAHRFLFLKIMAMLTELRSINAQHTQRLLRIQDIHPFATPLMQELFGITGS
Bile acid receptor (Homo sapiens), sequence (Q96RI1 whole entry, looked up): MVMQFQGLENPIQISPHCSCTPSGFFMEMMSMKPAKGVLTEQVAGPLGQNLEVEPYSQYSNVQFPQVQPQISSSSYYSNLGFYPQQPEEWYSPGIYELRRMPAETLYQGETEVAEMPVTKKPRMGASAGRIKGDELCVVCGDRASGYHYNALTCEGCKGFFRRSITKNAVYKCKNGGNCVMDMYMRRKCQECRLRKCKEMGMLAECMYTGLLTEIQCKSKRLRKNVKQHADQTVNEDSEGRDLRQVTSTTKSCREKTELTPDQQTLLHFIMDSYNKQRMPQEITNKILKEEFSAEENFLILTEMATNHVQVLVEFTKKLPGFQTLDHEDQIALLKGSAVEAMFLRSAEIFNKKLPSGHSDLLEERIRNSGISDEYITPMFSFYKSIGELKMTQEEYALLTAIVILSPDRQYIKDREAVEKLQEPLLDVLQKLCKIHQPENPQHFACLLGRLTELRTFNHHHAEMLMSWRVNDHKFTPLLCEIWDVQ
Oxysterols receptor LXR-alpha (Homo sapiens), sequence (Q13133 whole entry, looked up, the tested form may be a part): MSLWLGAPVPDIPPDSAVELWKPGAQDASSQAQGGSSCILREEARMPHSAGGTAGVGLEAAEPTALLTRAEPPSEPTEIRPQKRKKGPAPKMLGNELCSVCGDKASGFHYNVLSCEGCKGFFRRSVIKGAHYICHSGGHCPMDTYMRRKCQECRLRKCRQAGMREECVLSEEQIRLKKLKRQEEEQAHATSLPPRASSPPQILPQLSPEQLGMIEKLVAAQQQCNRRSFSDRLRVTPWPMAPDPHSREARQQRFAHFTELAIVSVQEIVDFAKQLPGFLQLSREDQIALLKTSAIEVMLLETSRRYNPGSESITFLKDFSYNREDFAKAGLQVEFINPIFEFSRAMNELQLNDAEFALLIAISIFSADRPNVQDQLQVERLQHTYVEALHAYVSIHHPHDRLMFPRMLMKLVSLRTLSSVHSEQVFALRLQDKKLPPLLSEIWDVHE
Hepatocyte nuclear factor 4-alpha (Homo sapiens), sequence (P41235 whole entry, looked up, the tested form may be a part): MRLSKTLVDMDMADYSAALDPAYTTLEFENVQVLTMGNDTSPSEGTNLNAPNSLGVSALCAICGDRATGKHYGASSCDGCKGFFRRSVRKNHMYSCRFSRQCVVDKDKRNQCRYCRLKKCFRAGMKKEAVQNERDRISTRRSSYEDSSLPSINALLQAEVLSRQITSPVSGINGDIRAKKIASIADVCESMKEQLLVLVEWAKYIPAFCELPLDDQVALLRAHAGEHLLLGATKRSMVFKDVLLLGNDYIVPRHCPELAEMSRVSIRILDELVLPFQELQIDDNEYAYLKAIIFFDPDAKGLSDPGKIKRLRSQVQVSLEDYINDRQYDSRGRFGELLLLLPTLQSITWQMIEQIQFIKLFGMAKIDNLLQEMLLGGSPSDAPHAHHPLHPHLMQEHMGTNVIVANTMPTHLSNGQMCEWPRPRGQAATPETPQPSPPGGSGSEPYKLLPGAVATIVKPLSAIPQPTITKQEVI
human Vitamin D Receptor (VDR), VDR (gene 7421), sequence (P11473 whole entry, looked up): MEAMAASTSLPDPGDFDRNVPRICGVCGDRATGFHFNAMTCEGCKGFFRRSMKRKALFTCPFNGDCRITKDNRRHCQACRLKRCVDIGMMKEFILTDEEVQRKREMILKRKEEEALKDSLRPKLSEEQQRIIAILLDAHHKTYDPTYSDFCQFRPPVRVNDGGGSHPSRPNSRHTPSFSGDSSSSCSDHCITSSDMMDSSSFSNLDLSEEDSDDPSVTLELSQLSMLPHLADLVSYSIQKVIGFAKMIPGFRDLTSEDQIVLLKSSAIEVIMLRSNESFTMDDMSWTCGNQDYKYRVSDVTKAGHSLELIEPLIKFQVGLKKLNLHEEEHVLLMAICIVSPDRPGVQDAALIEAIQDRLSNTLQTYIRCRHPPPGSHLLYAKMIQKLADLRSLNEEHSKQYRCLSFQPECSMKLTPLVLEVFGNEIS
Retinoic acid receptor alpha (Homo sapiens), sequence (P10276 whole entry, looked up): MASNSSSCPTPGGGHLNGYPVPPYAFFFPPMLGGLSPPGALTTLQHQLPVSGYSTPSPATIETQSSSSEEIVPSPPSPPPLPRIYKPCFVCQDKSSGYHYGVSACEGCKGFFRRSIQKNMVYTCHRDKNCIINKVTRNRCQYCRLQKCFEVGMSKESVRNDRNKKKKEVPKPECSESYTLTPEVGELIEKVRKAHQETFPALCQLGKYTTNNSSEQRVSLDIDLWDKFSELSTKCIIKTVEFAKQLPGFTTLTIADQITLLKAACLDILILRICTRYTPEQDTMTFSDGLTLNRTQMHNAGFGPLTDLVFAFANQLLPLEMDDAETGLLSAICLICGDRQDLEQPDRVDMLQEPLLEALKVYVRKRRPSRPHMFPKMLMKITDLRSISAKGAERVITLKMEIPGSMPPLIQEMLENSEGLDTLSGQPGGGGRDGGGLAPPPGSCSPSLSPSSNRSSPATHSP
Nuclear receptor subfamily 1 group I member 3 (Homo sapiens), sequence (Q14994 whole entry, looked up, the tested form may be a part): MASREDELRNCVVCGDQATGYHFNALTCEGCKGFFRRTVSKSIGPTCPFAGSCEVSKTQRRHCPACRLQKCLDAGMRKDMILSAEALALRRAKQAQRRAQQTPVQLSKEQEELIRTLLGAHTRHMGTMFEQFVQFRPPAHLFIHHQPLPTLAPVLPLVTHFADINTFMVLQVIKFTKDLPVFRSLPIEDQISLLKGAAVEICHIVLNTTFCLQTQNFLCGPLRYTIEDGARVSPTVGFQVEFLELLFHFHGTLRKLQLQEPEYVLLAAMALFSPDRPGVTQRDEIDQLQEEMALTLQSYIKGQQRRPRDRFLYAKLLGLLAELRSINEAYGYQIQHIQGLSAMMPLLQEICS
human RAR-related Orphan Receptor beta (RORb), RORB (gene 6096), sequence (Q92753 whole entry, looked up, the tested form may be a part): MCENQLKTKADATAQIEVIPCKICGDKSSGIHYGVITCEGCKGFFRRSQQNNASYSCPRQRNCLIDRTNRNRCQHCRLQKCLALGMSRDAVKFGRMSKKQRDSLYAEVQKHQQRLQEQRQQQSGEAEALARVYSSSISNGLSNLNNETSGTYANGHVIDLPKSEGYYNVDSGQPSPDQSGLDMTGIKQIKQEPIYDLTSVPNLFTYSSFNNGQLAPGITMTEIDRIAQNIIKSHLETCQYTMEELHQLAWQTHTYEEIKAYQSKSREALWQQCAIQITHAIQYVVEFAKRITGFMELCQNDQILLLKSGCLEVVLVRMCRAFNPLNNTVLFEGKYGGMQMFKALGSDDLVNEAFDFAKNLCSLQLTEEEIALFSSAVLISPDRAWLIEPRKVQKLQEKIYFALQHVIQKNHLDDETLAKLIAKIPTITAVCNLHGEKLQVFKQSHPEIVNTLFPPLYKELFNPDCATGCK
human Peroxisome Proliferator-activated Receptor alpha (PPARa), PPARA (gene 5465), sequence (Q07869 whole entry, looked up): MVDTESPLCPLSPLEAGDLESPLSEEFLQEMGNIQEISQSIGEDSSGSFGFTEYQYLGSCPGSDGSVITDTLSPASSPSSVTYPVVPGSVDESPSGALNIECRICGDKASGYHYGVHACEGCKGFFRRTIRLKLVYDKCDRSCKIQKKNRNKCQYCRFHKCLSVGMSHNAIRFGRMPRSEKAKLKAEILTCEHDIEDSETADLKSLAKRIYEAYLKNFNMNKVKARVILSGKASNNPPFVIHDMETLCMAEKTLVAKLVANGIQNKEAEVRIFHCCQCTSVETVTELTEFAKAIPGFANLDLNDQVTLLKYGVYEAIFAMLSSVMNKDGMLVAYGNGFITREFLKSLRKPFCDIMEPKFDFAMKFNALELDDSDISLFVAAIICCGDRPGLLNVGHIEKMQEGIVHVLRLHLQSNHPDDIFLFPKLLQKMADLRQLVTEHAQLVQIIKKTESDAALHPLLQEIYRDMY
human RAR-related Orphan Receptor gamma (RORg), RORC (gene 6097), sequence (P51449 whole entry, looked up, the tested form may be a part): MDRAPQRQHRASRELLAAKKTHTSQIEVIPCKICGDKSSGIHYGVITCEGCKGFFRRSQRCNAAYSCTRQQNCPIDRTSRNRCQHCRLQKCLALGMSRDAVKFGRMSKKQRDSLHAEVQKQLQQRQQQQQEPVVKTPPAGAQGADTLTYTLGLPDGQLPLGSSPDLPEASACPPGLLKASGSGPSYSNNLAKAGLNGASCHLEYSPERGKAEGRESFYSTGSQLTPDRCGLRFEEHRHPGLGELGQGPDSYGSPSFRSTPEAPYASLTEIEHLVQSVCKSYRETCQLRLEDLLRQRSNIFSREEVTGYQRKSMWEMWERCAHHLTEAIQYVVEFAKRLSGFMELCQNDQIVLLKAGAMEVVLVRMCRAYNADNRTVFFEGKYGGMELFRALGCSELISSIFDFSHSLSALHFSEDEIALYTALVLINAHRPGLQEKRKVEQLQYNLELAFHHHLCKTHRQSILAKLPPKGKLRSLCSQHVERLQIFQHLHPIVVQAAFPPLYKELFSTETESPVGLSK
Cellular tumor antigen p53 (Homo sapiens), sequence (P04637 whole entry, looked up): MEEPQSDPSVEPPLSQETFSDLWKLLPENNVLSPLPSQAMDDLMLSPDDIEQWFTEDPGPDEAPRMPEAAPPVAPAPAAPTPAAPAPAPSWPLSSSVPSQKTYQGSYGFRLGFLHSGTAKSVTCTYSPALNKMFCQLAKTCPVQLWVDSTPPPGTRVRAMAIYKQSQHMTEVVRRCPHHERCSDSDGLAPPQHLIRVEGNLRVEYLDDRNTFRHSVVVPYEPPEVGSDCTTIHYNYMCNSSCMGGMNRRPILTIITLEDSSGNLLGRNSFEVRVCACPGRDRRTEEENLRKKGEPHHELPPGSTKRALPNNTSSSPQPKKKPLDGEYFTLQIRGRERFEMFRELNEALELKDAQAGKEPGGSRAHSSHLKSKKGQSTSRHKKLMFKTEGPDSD

For orientation: AC50 means the concentration giving half of the maximal activity seen. `CN1C[C@H](C(=O)N[C@]2(C)O[C@@]3(O)[C@@H]4CCCN4C(=O)[C@H](Cc4ccccc4)N3C2=O)C=C2c3cccc4[nH]cc(c34)C[C@H]21`: the compound was classed as inactive in [1], in [2], in [3], in [4], in experiment [5] and in experiment [6]. The compound was called inactive in experiment [7], in experiment [8], in [9] and in [10]. The half-maximal activity concentration (AC50) in experiment [10] is 71.4 µM (active).
`N#CCCCl`: the compound was called inactive in [11], in experiment [12], in experiment [2], in [13], in [14] and in experiment [15]. Besides, the call in experiment [16], in [5], in experiment [6], in [7], in experiment [8] and in experiment [9] was inactive. For the same compound, in experiment [10], the call was inactive.
In the case of `C=CC(=O)OCCO`, the compound was classed as inactive in experiment [4], in [14], in experiment [17], in [15], in experiment [18] and in [5]. For the same compound, the compound was classed as inactive in [6], in experiment [8] and in experiment [9].
Take `O=C=Nc1ccccc1`: the compound was classed as inactive in experiment [11], in experiment [12], in experiment [2], in [3], in [13] and in [18]. Besides, the compound was called inactive in experiment [5], in experiment [6] and in experiment [19].
With `BrCBr`, the call in [2], in experiment [20], in experiment [3], in experiment [4], in experiment [17] and in experiment [16] was inactive. Further, the compound was called inactive in experiment [6], in experiment [7], in experiment [8], in experiment [9] and in [10].
As for `Cc1cc(C)c(C2=C(OC(=O)CC(C)(C)C)C3(CCCC3)OC2=O)c(C)c1`, the outcome in [1], in [12], in experiment [2], in experiment [4] and in [6] was inactive.
As to `COC(C)(C)CCC[C@H](C)C/C=C/C(C)=C/C(=O)OC(C)C`, the result in experiment [11], in experiment [12], in experiment [20], in [14], in experiment [16] and in experiment [7] was inactive. In addition, the result in [8], in experiment [9] and in experiment [10] was inactive. In addition, the values for the AC50 in experiment [4] and in experiment [15] were 121 µM (active) and 16.3 µM (active), respectively.
As to `CCCCNP(N)(N)=S`, the outcome in [1], in experiment [3], in experiment [4], in experiment [17], in experiment [7] and in experiment [8] was inactive. The result in [9] and in experiment [10] was inactive.
`CCC(C)(C)O`: the outcome in experiment [12], in [2], in [13], in experiment [4], in experiment [15] and in experiment [16] was inactive. In addition, the compound was classed as inactive in experiment [6] and in experiment [19].
Regarding `CC(C)(C)C(=O)CCl`, the outcome in experiment [20], in experiment [13], in experiment [14], in [17], in experiment [18] and in experiment [6] was inactive. Moreover, the result in experiment [7], in experiment [8], in [9], in experiment [10] and in experiment [19] was inactive. The half-maximal activity concentration (AC50) was 135 µM (active) in experiment [4] and 134 µM (active) in experiment [16].
